Experimental findings from ChEMBL document CHEMBL2218924, “A broad activity screen in support of a chemogenomic map for kinase signalling research and drug discovery” (Biochem J, 2013) are described below.

The target of assay [1] is T1, Serine/threonine-protein kinase TBK1 (Homo sapiens) (UniProt Q9UHD2).
T1 sequence (whole entry): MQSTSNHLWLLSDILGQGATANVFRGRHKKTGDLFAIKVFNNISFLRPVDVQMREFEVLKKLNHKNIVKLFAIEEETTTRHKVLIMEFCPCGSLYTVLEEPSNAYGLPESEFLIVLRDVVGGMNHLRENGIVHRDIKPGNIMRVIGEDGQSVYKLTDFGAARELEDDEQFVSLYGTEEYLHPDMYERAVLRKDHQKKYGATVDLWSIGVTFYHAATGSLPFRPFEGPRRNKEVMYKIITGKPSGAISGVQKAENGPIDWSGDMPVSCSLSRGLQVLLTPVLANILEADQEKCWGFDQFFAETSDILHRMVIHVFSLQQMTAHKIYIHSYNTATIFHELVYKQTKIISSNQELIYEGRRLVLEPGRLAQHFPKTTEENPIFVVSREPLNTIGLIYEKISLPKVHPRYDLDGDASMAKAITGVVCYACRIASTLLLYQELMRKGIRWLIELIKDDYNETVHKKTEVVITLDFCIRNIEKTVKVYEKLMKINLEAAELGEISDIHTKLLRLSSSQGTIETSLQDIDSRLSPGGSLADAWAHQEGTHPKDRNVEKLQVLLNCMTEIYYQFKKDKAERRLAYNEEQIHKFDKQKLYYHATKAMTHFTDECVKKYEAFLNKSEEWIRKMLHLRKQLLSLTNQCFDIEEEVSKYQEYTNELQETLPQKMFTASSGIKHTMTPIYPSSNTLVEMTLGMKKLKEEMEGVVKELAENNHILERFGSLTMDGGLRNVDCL
As to conditions: at 1 µM.

Assay [2] addresses T1, Serine/threonine-protein kinase TBK1 (Homo sapiens). As to conditions: at 10 µM.
Assay [3] addresses T2, TGF-beta receptor type-1 (Homo sapiens) (UniProt P36897).
T2 sequence (whole entry): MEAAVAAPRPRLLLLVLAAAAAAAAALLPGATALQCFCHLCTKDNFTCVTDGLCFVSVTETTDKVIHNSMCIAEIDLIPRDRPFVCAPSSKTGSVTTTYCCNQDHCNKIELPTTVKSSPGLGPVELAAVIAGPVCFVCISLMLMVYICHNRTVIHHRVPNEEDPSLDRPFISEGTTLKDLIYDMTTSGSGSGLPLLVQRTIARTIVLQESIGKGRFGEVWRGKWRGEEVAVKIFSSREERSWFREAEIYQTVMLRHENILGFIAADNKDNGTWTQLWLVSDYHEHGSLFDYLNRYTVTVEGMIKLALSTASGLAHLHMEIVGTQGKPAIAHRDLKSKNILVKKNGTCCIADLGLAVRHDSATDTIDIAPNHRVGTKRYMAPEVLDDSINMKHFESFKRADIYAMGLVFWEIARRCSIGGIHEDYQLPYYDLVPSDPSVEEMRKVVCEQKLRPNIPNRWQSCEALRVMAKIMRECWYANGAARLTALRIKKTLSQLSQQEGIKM
The settings on record: at 1 µM.

Assay [4] deals with T2, TGF-beta receptor type-1 (Homo sapiens). The settings on record: at 10 µM.
For assay [5], the target named is T3, Inhibitor of nuclear factor kappa-B kinase subunit alpha (Homo sapiens) (UniProt O15111).
T3 sequence (whole entry): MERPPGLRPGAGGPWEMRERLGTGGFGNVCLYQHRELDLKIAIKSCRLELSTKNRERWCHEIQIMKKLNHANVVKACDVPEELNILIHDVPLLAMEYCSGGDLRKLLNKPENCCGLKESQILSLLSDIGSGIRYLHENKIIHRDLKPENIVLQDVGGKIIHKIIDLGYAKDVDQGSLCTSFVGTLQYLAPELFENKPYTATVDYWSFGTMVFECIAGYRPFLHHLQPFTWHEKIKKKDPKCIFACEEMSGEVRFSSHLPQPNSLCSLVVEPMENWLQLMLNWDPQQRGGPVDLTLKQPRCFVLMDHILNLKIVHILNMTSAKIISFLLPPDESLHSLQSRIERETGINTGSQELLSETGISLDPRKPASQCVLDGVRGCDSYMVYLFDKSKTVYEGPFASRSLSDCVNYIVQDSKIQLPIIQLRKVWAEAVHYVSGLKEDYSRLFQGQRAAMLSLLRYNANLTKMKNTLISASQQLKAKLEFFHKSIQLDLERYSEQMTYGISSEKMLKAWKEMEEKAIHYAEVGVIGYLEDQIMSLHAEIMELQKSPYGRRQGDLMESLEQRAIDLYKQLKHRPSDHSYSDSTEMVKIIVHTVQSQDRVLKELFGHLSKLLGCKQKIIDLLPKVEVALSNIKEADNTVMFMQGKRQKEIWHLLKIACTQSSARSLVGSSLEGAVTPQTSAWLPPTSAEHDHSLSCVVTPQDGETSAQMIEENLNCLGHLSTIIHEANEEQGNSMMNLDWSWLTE
The settings on record: at 1 µM.

Assay [6] has as its target T3, Inhibitor of nuclear factor kappa-B kinase subunit alpha (Homo sapiens). The settings on record: at 10 µM.
Assay [7] deals with T4, Inhibitor of nuclear factor kappa-B kinase subunit beta (Homo sapiens) (UniProt O14920).
T4 sequence (whole entry): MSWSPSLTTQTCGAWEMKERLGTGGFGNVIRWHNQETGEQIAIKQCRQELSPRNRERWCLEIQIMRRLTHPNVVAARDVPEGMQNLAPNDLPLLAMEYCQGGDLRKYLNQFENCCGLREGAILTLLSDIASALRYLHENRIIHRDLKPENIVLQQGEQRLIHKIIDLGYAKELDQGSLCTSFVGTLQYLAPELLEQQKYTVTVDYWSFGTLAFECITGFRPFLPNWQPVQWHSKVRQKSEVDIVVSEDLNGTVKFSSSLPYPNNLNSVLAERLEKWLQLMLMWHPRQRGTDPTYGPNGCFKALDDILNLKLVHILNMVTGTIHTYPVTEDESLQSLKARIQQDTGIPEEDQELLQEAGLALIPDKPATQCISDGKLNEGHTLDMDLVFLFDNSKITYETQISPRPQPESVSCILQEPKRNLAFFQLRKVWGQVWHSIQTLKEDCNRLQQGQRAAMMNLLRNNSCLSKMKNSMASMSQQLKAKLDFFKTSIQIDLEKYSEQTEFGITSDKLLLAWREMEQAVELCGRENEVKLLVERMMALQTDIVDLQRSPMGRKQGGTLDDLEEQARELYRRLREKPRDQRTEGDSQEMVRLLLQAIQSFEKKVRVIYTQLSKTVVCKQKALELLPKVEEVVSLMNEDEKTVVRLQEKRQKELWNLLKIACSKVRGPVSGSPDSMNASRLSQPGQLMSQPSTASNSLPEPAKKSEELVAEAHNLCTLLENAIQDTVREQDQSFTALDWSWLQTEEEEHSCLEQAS
The settings on record: at 1 µM.

The target in assay [8] is T4, Inhibitor of nuclear factor kappa-B kinase subunit beta (Homo sapiens). The settings on record: at 10 µM.
Assay [9] concerns the target Insulin receptor (Homo sapiens) (UniProt P06213). As to conditions: at 1 µM.

Chain of Insulin receptor (Homo sapiens) (P06213 28-758 limits assumed): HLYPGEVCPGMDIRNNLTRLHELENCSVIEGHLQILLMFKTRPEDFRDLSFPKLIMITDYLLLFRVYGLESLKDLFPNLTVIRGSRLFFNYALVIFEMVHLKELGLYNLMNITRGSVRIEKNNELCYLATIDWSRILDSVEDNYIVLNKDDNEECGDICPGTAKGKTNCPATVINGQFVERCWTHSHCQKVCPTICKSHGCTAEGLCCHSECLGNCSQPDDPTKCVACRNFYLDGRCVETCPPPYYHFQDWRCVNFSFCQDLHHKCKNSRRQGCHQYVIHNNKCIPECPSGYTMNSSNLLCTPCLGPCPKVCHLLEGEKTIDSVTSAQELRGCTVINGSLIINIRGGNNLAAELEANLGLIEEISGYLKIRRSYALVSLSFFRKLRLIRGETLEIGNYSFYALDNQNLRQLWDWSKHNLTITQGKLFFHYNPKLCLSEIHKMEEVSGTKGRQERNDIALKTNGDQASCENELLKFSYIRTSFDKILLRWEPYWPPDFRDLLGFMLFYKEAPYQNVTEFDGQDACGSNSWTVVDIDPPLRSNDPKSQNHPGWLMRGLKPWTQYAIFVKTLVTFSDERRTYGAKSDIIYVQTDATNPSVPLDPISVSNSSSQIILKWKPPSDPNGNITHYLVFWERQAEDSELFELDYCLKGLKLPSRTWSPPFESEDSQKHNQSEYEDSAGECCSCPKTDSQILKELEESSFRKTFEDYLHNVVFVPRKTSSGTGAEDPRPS
Chain of Insulin receptor (Homo sapiens) (P06213 763-1382 limits assumed): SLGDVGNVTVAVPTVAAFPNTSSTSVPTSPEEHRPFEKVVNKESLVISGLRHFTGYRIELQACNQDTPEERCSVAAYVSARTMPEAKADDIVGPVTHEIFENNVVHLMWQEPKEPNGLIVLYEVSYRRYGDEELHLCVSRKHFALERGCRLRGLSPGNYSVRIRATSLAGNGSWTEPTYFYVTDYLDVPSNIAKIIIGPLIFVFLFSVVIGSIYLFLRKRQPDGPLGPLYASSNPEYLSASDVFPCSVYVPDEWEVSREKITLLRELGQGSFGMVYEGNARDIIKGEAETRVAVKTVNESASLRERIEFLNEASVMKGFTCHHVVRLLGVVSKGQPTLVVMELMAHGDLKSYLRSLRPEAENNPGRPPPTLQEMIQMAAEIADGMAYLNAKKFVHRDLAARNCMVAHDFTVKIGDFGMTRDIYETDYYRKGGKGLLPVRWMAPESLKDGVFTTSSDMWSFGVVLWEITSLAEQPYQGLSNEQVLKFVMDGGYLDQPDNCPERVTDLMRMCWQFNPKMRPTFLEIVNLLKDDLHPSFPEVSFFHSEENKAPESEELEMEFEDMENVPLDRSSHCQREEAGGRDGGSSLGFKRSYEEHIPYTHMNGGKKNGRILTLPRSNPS

Turning to `O=C(O)/C=C/c1cc(Br)c(Br)c(Br)c1Br`, the residual activity (usually the signal under treatment as a percentage of the control signal) was 69% in [1]; 58% in [2]; 101% in assay [3]; 97% in assay [4]; 98% in assay [5]; 35% in assay [6]. The figures for the residual activity in [7], in assay [8] and in assay [9] were 105%, 65% and 144%, respectively.
